# In the library only some 4.1% were active in any assay of this set; here they are far more common.
# DAX1 inh-1: inhibits human nuclear receptor DAX1. P51843. HEK293 Gal4-DAX1 luciferase reporter, luminescence. inhibition, % at 6.75 µM. hit rate 0.99% among 340,000;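 active means inhibition above the mean over all tested compounds plus 3 SD, cut at about 4.2% in these data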;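 further: inhibition shows as a rise in luminescence from relieved DAX1 repression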
# Target sequence (P51843 207-470 limits assumed): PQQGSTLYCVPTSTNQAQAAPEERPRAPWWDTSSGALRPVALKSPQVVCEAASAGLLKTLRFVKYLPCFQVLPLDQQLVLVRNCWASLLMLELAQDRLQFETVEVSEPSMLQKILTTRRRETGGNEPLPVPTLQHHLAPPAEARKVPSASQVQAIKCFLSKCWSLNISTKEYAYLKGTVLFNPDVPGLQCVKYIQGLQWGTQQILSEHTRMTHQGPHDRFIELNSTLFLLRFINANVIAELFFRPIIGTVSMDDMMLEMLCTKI
# ssDAF12 agonist: activators of S. stercoralis DAF-12 nuclear receptor | AID 652126 | activation, % at 6.8 µM | hit rate 1% among 370,000 | HEK293 ssDAF-12/GRIP1 lit1-tk-luc reporter, luminescence; % of 3 µM dafachronic acid response;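 active means activation above the mean over all tested compounds plus 3 SD, cut at about 0.9% in these data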
# hgDAF-12 ag: hgDAF-12 agonism, primary luciferase screen; HEK293 GAL4-hgDAF12 UAS-luciferase reporter, agonist luminescence; normalized to butyrate control; activation, % at 6.8 µM; hit rate 1.8% among 370,000; AID 687014;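 active means activation above a cutoff set at the mean of all screened compounds plus 3 SD, cut at about 10% in these data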
# hcDAF-12 act: H. contortus DAF-12 activation, primary screen; HEK293 hcDAF-12 lit1-tk-luc reporter, luminescence; 0% DMSO, 100% Δ7-dafachronic acid; activation, % at 6.8 µM; hit rate 1.4% among 370,000; AID 652067;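 active means activation above the mean of all tested compounds plus 3 SD, cut at about 5.5% in these data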
# DAX1 inh-2: blocks DAX1 repression of SF-1 activated StAR promoter; HEK293T StAR-luciferase reporter, SF-1/DAX-1 repression relief; inhibition, % at 6.8 µM; hit rate 1.1% among 370,000;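 active means inhibition above the mean over all tested compounds plus 3 SD, cut at about 3.6% in these data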;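 further: higher inhibition means more luminescence from relief of DAX-1 repression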
# LXR ag: counter-screen for hcDAF-12 agonists: agonists of human LXR-beta. shares compounds with hcDAF-12 act. HEK293 Gal4-LXR tk-luc reporter, luminescence, 24 h; normalized: DMSO 0%, positive control 100%. activation, % at 6.8 µM. 3,400 tested, under 10 active. AID 743027;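 active means mean percent activation of the reporter above a cutoff set as the average over tested compounds plus their standard deviation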
# hcDAF12 conf: hcDAF-12 agonism, confirmation assay. AID 743032. HEK293 hcDAF-12 lit1-tk-luc reporter, luminescence; % of Δ7-dafachronic acid response. activation, % at 6.8 µM. shares compounds with hcDAF-12 act. hit rate 61% among 3,400;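 active means mean activation across triplicate tests above the threshold derived from the earlier primary screen, cut at about 5.5% in these data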
# Hits are given with their value; – = inactive; · = no result shown.
SMILES,DAX1 inh-1,ssDAF12 agonist,hgDAF-12 ag,hcDAF-12 act,DAX1 inh-2,LXR ag,hcDAF12 conf
c1ccc(CN2CCN(c3cnc4ccccc4n3)CC2)cc1,–,–,–,–,–,·,·
COc1ccc(C#CCN(Cc2ccc(OC)cc2OC)C(N)=NC(=O)CCc2ccccc2)cc1,·,–,–,–,–,·,·
Cc1ccc(NC(=O)CSc2nc3c([nH]c4ccccc43)c(=O)n2C)cc1,–,–,–,–,–,·,·
CCc1ccc(CNC(=O)C(=O)NCC2CCCO2)cc1 (stereo not drawn),–,–,–,–,–,·,·
c1ccc(N2CC3COc4ccccc4C3=N2)cc1 (stereo not drawn),–,2.8,19.7,16.1,3.9,–,13.7
CCn1c(/C=C/c2ccccc2Cl)nc2ccccc2c1=O,–,–,–,–,–,·,·
CC(C)CNS(=O)(=O)CC1NCc2ccccc21 (stereo not drawn),·,–,–,–,–,·,·
Cc1ccc(CSc2ccc(-c3ccco3)nn2)cc1,–,–,–,–,–,·,·
O=C(Nc1ccccc1)n1cc(-c2ccccn2)c(N2CCOCC2)n1,–,2.2,–,7.2,–,–,–
COc1cccc(-c2nn(C)c3sc(C(=O)NCc4ccco4)cc23)c1,–,–,–,–,–,·,·
CC1CC(C)CN(C(=O)CSCC(=O)Nc2nc(-c3cccs3)cs2)C1 (stereo not drawn),–,–,–,8.2,–,–,–
CCOc1cc(/C=C2\N=C(C)OC2=O)cc(Br)c1OCC(=O)OC,–,–,–,6.7,–,–,–
Cc1ccccc1NC(=O)c1cccc(C(=O)Nc2ccccc2C)n1,–,–,–,–,–,·,·
Nc1[nH]c(N=NC(=O)c2ccccc2)c2ccccc12,–,–,–,–,–,·,·
O=C(NC(=S)Nc1ccccc1N1CCCC1)c1ccc(F)cc1,–,–,–,9.1,–,–,–
CCn1c(/C=C/c2c(C)[nH]c3ccccc23)nc2ccccc2c1=O,–,0.9,–,10,–,–,–
S=C(N/N=C/c1ccc(Cl)cc1)N1CCOCC1,–,–,13,7.2,–,–,–
CCc1ccc(NS(=O)(=O)c2ccc3[nH]cc(C(=O)N4CCc5ccccc54)c(=O)c3c2)cc1,–,1.2,–,7.3,–,–,5.7
COc1cccc(C2c3[nH]c4ccccc4c3C[C@H]3C(=O)N(c4ccccc4C(=O)N4CCCC4C(=O)O)C(=O)N23)c1 (stereo partly drawn),–,–,–,12,–,–,–
C[C@@H]1CC(=O)NN=C1c1ccc(NN=C(C#N)C#N)cc1,·,–,–,–,–,·,·
Cc1ccc(-n2nc(C)c(C(C)(O)C(F)(F)F)c2N)cc1 (stereo not drawn),–,–,–,–,–,·,·
O=[N+]([O-])c1cccc2ccc(/C=C/c3ccc(C(F)(F)F)cc3)nc12,–,–,–,7.6,–,–,–
O=C(CSc1nnc(-c2cnccn2)n1-c1ccccc1)Nc1ccc2c(c1)OCCO2,·,–,–,–,–,·,·
CC1=NN(C(N)=S)C(=O)C1N=Nc1ccc(Br)cc1 (stereo not drawn),–,–,–,9.8,–,–,12.4
CC1(C)Oc2ccc(NC(=O)C3COc4ccccc4O3)cc2O1 (stereo not drawn),–,1.9,12.5,8.9,4.4,–,7.6
SMILES,DAX1 inh-1,ssDAF12 agonist,hgDAF-12 ag,hcDAF-12 act,DAX1 inh-2,LXR ag,hcDAF12 conf
O=S(=O)(NCc1c(Cl)cccc1Oc1ccccc1)c1ccccc1,–,–,–,20.2,–,–,–
COc1ccc(C2c3[nH]c4ccccc4c3C[C@H]3C(=O)N(c4ccccc4C(=O)NCCN4CCOCC4)C(=O)N23)cc1 (stereo partly drawn),–,–,–,–,–,·,·
COC(=O)c1cccc(Cn2ccc3ccc(-c4ccc5ccn(Cc6cccc(C(=O)OC)c6)c5c4)cc32)c1,·,–,–,–,–,·,·
COc1ccccc1C(=O)NNC(=O)c1ccc(C)cc1,–,–,–,–,–,·,·
O=C(CSc1ccc(-c2ccccn2)nn1)c1ccc(F)cc1,–,–,–,–,–,·,·
CCCc1nc2oc3ccccc3c(=O)c2c(=O)n1-c1ccccc1,·,1.2,–,9.5,–,–,8.0
C[C@H](CO)N1C[C@H](C)[C@@H](CN(C)C(=O)CCC(F)(F)F)OCc2cn(nn2)CCCC1=O,·,–,–,–,–,·,·
N#CC(C#N)=Cc1cc2ccccc2nc1N1CCCCC1,–,–,–,7.1,–,–,–
COc1ccccc1C(=O)NNC(=O)c1ccc(NS(=O)(=O)c2cccs2)cc1,–,–,–,10,–,–,6.4
Cc1ccc(NC(=O)c2ccc(OCC3CCCO3)cc2)c(C)c1 (stereo not drawn),–,–,–,–,–,·,·
OCCCNc1c2ccccc2nc2ccccc12,–,2.3,–,20,–,–,29
CC(C)c1[nH]nc2c1C(c1ccc3c(c1)OCO3)NC2=O (stereo not drawn),·,–,–,–,–,·,·
Cc1cc(C)c2c(N)c(C(=O)Nc3ccc(C)c(C)c3)sc2n1,8.0,1.6,–,8.3,–,–,9.5
COC(=O)[C@]12C[C@H](CC(=O)NCCC(C)C)C(=O)N(Cc3ccc4c(c3)OCO4)C1=C[C@H](C(C)(C)C)O[C@@H]2C,·,–,–,–,–,·,·
Nc1c2c(nc3ccccc13)CCCC2O (stereo not drawn),–,–,–,–,–,·,·
CC1=C(C(=O)c2ccccc2)C(c2ccc(OC(F)F)cc2)NC(=S)N1 (stereo not drawn),–,–,–,–,–,·,·
CC(C)Sc1nc2c([nH]c3ccccc32)c(=O)n1C,–,1.0,–,11.1,–,–,7.1
Cc1cc(C)cc(N=Cc2[nH]c3ccc(Br)c(Cl)c3c2O)c1,–,–,–,35,–,–,–
Cc1ccc2oc(/N=C(\N)NC(=O)C3CC3)nc2c1,–,–,–,6.6,–,–,7.0
Cc1ccc(-c2nc(N/N=C/c3cccc([N+](=O)[O-])c3)c3ccccc3n2)cc1,–,–,–,–,–,·,·
COC(=O)c1sccc1NC(=O)c1ccc(C(C)C)cc1,–,–,–,7.1,–,–,6.8
Cc1ccc(C(=O)NCCC(=O)N2CCC3(CC2)NCCc2[nH]cnc23)cc1,–,–,–,–,–,·,·
O=C(O)c1ccc(/C=N/NC(=O)c2ccc3c(c2)OCCO3)cc1,–,–,–,–,–,·,·
O=C1NCCCC1C(=O)N/N=C/c1ccccc1O (stereo not drawn),–,–,–,7.5,–,–,–
COC(=O)[C@]12C[C@H](CC(=O)NCCCN3CCCC3=O)C(=O)N(Cc3ccc(Cl)cc3Cl)C1=C[C@H](C(C)(C)C)O[C@@H]2C,·,–,–,–,–,·,·
CCn1c(=O)c(C(=O)Nc2ccc(C)cc2)c(O)c2ccccc21,–,–,–,8.7,–,–,–
CSc1ccccc1-c1nnc(-c2ccccc2)o1,–,2.2,12.9,11.5,4.4,–,11.7

# Compound activity as filed in PubChem.
